Assay results: PubChem BioAssay AID504339 (National Center for Advancing Translational Sciences (NCATS), 2011)
Among all 390,000 compounds or so, about 17,000 (4.4%) were called active. Entries that show only a call come without a potency. Not shown: some 8% with an inconclusive outcome. Many of the other results were omitted from the sample, so actives are more common in it than they were. A number with no mark means an inactive call. Calls come from the whole dose curve; as a rule, active = well fitted inhibition curve with a large enough effect; inconclusive = small, poorly fitted or top-dose-only effect; inactive = no such curve, though single readings can be large or run the other way.

Target: Lysine-specific demethylase 4A (Homo sapiens) (UniProt O75164)
Sequence (O75164 whole entry, looked up, the tested form may be a part): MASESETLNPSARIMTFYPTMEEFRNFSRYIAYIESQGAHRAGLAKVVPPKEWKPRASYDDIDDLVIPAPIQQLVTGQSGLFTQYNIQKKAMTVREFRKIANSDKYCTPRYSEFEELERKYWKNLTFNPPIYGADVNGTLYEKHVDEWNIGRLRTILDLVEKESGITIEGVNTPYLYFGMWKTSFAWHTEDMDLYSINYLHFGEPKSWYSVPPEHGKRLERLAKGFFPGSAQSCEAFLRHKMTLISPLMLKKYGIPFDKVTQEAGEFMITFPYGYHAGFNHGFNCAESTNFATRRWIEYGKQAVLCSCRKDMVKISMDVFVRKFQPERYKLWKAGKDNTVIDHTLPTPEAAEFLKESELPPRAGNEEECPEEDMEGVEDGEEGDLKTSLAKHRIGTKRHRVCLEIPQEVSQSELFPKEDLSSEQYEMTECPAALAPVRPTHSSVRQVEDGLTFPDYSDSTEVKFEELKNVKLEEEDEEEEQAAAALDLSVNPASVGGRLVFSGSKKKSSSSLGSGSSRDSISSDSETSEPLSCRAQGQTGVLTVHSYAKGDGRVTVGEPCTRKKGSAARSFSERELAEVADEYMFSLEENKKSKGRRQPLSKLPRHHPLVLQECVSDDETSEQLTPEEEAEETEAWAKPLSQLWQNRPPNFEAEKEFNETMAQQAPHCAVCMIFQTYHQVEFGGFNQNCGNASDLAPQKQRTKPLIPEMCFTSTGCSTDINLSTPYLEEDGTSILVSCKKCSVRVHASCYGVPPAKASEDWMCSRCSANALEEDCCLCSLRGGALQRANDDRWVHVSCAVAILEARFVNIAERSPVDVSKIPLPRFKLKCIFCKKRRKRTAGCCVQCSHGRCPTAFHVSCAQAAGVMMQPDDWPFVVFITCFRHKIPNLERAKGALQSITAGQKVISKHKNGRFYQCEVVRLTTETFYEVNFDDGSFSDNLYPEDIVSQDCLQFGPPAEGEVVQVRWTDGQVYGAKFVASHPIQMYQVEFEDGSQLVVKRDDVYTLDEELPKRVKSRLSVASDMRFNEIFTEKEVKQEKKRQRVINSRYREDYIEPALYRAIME
Assay: qHTS Assay for Inhibitors of JMJD2A-Tudor Domain; note: nearly all actives have a fitted effect of over 50% in size
Conditions: AlphaScreen JMJD2A-Tudor / H3K4me3 peptide binding; series mostly up to 114 µM
From the text: JMJD2A is a jumonji-domain-containing lysine demethylase that uses Fe(II) together with 2-OG to effect oxidative demethylation of histones. Methylation is one of many […] modification that affect epigenetic transcription. […] It is proposed that the functions of JmjD2A binding to the histones, is to maintain marks after they are installed and to spread the modifications by […], establishing a self-propagating cycle for rapid methylation over a large area of chromatin. […] Thus, small molecule targeting of the JMJD2A-tudor domain interaction with its target methylhistone mark is expected to enable sophisticated experiments probing the fine regulatory pathways leading to selective demethylation of a given methyllysine locus based on the methylation state of adjacent histone marks. A quantitative high throughput AlphaScreen has been developed to identify small molecule inhibitors based on a protocol published by NCGC and SGC [4].
Although AlphaScreen has significant advantages with its utility in a variety of epigenetic target assays, the primary screening data provided in this deposition should be used with caution due to the prevalence of screening artifacts. The top compound concentration tested was high (>100uM) in this assay, which increases number of actives and potential artifacts. An AlphaScreen counterscreen is highly recommended to be run against any putative actives to eliminate non-specific artifacts. Alternatively, one can use other AlphaScreen assays in PubChem to filter out promiscuous hits.
[1] Lee, J. et al. Distinct binding modes specify the recognition of methylated histone H3K4 and H4K20 by JMJD2A-tudor. Nat Struct Mol Biol. 15(1); 109-11. 2008. PMID: 18084306
[2] Yasgar, et al. Compound Management for Quantitative High-Throughput Screening. JALA. 2008 Apr;13(2):79-89. PMID: 18496600
[3] Inglese, et al. Quantitative high-throughput screening: a titration-based approach that efficiently identifies biological activities in large chemical libraries. Proc Natl Acad Sci. 1;103(31):11473-8. 2006. PMID: 16864780
[4] Quinn et al. A homogeneous method for investigation of methyl-dependent protein-protein interactions in epigenetics. Nucleic Acids Res., 38(2):e11. 2010. PMID: […]
[5] Baell,Holloway. New substructure filters for removal of pan assay interference compounds (PAINS) from screening libraries and for their exclusion in bioassays. J Med Chem. 53(7):2719-40. 2010. PMID: 20131845
NIH Molecular Libraries Probe Production Network [MLPCN]
NIH Chemical Genomics Center [NCGC]
Structural Genomics Consortium (SGC)
To each well of a 1,536w plate, 2ul of JMJD2A-Tudor (final 100nM) and 1ul biotinylated histone peptide methylated at Lys4 [b-H3(1-18)K4me3] (final 50nM) were added in 1x PBS buffer, pH 7.4, containing 0.01% Tween-20, using a nanoliter dispenser. Formation of a protein-peptide complex proceeded at room temperature for 30 min. A Kalypsys pin-tool transferred 23nl of library compound solution in DMSO to each well. Following a 30 min incubation of the protein-peptide complex with compounds at room temperature, a mixture of 40 µg/mL each streptavidin-coated donor and nickel chelate acceptor AlphaScreen beads (final 10 µg/mL) was added in a 1ul dispense for a final volume of 4ul, followed by a brief centrifugation (1000 rpm, 1 min). Plates were incubated protected from the light for 20 min at room temperature. Microplates were then read on an EnVision multilabel plate reader using the 1,536 plate HTS AlphaScreen aperture (excitation time 80 ms, measurement time 240 ms).
Potency is the fitted concentration of half-maximal effect.

How did the Potency turn out when CC(=O)c1ccc(NC(=O)c2nc3nc(C)cc(C(F)F)n3n2)cc1 was run?
The Potency was “inactive”.

How did the activity change, negative = inhibition turn out when Cn1c(-c2sccc2OCc2cccc(C(F)(F)F)c2)n[nH]c1=S was run?
The activity change, negative = inhibition was -12% [at 11.4 µM].

How did the Potency turn out when Oc1ccccc1CN1CCN(C(c2ccccc2)c2ccccc2)CC1 was run?
Its Potency is 56.2 µM (active).

How did the Potency turn out when CCc1ccccc1N1C(=O)CN(S(=O)(=O)CC)CC1(C)C(=O)NC1CCCCC1 (stereo not drawn) was run?
The Potency was “inactive”.

How did the Potency turn out when COc1ccc(OC)c(NC(=O)C2CCN(S(=O)(=O)c3ccc(C)cc3)CC2)c1 was run?
Its Potency is “inactive”.

How did the Potency turn out when C=CCO/N=C/C1=C(O)C(C(=O)OC)C(C)(C)CC1=O (stereo not drawn) was run?
The Potency was 79.4 µM (active).

Cc1c(CC(=O)N2CCN(C(=O)C3COc4ccccc4O3)CC2)c(=O)oc2c(O)c(O)ccc12 (stereo not drawn) was tested. Which Potency did it give?
The Potency was 2.82 µM (active).

For CCCN(C(=O)Cn1ncc2c([nH]c3ccc(C)cc32)c1=O)c1ccccc1C, which Potency is on record?
The Potency was “inactive”.

For Cc1ccc2c(=O)c(C(=O)c3cccc(Cl)c3)cn(CC(=O)NCc3ccccc3)c2n1, which Potency is on record?
The Potency was “inactive”.

How did the Potency turn out when CCn1c(-c2ccoc2C)n[nH]c1=S was run?
The Potency was 10 µM (active).

Which Potency does the source give for COc1ccc(-c2cn3c(C)c(C(=O)Nc4cc(C)cc(C)c4)sc3n2)cc1 here?
Its Potency is “inactive”.

Cc1cc(C(=O)OCC(=O)NCc2ccco2)c(C)n1-c1ccccc1 was tested. Which Potency did it give?
Its Potency is 56.2 µM (active).

How did the Potency turn out when O=C(COc1ccccc1F)Nc1nc(-c2ccccn2)cs1 was run?
The Potency was 79.4 µM (active).

COc1ccc2oc(=O)cc(CN3CCOCC3)c2c1 was tested. Which Potency did it give?
Its Potency is “inactive”.

COC(=O)c1ccccc1NC(=O)Cn1c(=O)n(-c2cccc(C(F)(F)F)c2)c(=O)c2c(C)c(C)sc21 was tested. Which Potency did it give?
Its Potency is “inactive”.

With O=C(Cn1c(-c2cccs2)cc2ccccc21)NCCc1ccc(Cl)cc1 as the molecule, how does the Potency read?
Its Potency is “inactive”.

COc1ccc(CNC(=O)c2ccc3c(c2)nc2n3CCOC2)c(OC)c1 was tested. Which Potency did it give?
The Potency was “inactive”.

For CCOc1ccc(-n2c(O)c(/C=N/Nc3nnc(C)c(=O)[nH]3)c3ccccc3c2=O)cc1, which Potency is on record?
The Potency was 28.2 µM (active).

Which Potency does the source give for COc1ccc(C2c3c(oc4ccccc4c3=O)C(=O)N2Cc2ccc3c(c2)OCO3)cc1 (stereo not drawn) here?
Its Potency is “inactive”.

How did the Potency turn out when Cc1ccc(C)c(Nc2nnc(-c3ccc(C)c(S(=O)(=O)N4CCCCC4)c3)c3ccccc23)c1 was run?
Its Potency is “inactive”.

Which Potency does the source give for O=C(CC1C(=O)N(c2ccccc2)C(=O)N1CCc1cccs1)Nc1ccc(F)cc1 (stereo not drawn) here?
Its Potency is “inactive”.

For O=C(Cn1nnc(-c2ccc3c(c2)OCO3)n1)NCc1ccco1, which Potency is on record?
The Potency was “inactive”.

With Cc1cnc(NC(=O)Cn2cnc3c2c(=O)n(C)c(=O)n3C)s1 as the molecule, how does the Potency read?
Its Potency is “inactive”.

How did the Potency turn out when Cc1cc(C)cc(NC(=O)CCCc2nc(-c3ccccc3Cl)no2)c1 was run?
Its Potency is “inactive”.

For O=[N+]([O-])c1ccc(N/N=C2/CCCCC2c2ccccn2)c([N+](=O)[O-])c1 (stereo not drawn), which Potency is on record?
Its Potency is 31.6 µM (active).

Cc1cc(OCCCN2CCN(Cc3ccccc3)CC2)ccc1[N+](=O)[O-] was tested. Which Potency did it give?
The Potency was 10 µM (active).

For COc1ccc(CNC(=O)c2cc3c(=O)[nH]c4ccc(C)cc4c3s2)c(OC)c1, which Potency is on record?
Its Potency is “inactive”.

How did the Potency turn out when CCC(=O)N1CCc2cc(CNS(=O)(=O)c3ccc(Br)s3)ccc21 was run?
The Potency was “inactive”.

COc1ccc(-n2c(C)nc3c(cnn3-c3ccc(F)cc3)c2=O)cc1 was tested. Which Potency did it give?
Its Potency is “inactive”.

With N#CN1CCC(NC(=O)c2ccc(F)cc2)CC1 as the molecule, how does the Potency read?
The Potency was “inactive”.

Which Potency does the source give for COc1ccc(Cc2nnc(NS(=O)(=O)Cc3ccccc3)s2)cc1 here?
Its Potency is “inactive”.

Which Potency does the source give for Cc1cccc(-n2ccnc2SCC(=O)Nc2cc(C(F)(F)F)ccc2Cl)c1 here?
Its Potency is “inactive”.

Which Potency does the source give for O=c1cc(CSc2ncn[nH]2)[nH]c2ccc(F)cc12 here?
Its Potency is “inactive”.

With Cc1cc(C)c(NC(=O)CN2C(=O)c3cccnc3Oc3ccc(Cl)cc32)c(C)c1 as the molecule, how does the Potency read?
The Potency was “inactive”.

Which Potency does the source give for CC1CCC(N2CC(=O)N(CCC3=CCCCC3)C(c3ccc(F)cc3)C2=O)CC1 (stereo not drawn) here?
The Potency was “inactive”.

For COc1ccc(Cn2c(=O)c3oc4ccccc4c3n(CC(=O)Nc3ccc(F)cc3F)c2=O)cc1, which Potency is on record?
Its Potency is “inactive”.

With CCc1ccc(C(=O)CC2(O)C(=O)N(CCc3ccccc3)c3ccc(Br)cc32)cc1 (stereo not drawn) as the molecule, how does the Potency read?
Its Potency is “inactive”.

Which Potency does the source give for C=Cc1ccc(C(=O)N2CCCC(CCC(=O)N3CCN(c4ccccn4)CC3)C2)cc1 (stereo not drawn) here?
The Potency was 56.2 µM (active).

For CCCc1cc(-c2n[nH]c(=S)n2Cc2ccccc2)cs1, which Potency is on record?
Its Potency is “inactive”.

O=c1c2ccccc2c(-c2ccc(F)cc2)nn1-c1ccc(C(F)(F)F)cc1 was tested. Which Potency did it give?
The Potency was “inactive”.

Which Potency does the source give for COc1cc(C(=O)NCCc2csc3nc(-c4ccccc4C)nn23)cc(OC)c1OC here?
Its Potency is “inactive”.

How did the Potency turn out when CNc1nc(Nc2ccc(C)c(Cl)c2)nc(N)c1[N+](=O)[O-] was run?
Its Potency is “inactive”.

For COc1ccc(C(=O)Nc2ccc(-n3nncc3-c3ccccc3)cc2)cc1OC, which Potency is on record?
Its Potency is “inactive”.

With OCc1ccc(OCCCOc2cccc3cccnc23)cc1 as the molecule, how does the Potency read?
Its Potency is “inactive”.

COc1ccc(-c2noc(CSc3nnc(-c4ccccc4)n3-c3ccc(F)cc3)n2)c(OC)c1 was tested. Which Potency did it give?
The Potency was “inactive”.

For CC1CCCN(c2csc3ccc(F)cc3c2=O)C1 (stereo not drawn), which Potency is on record?
Its Potency is “inactive”.

With CCOc1ccccc1N1CCN(C(=O)c2ccc3[nH]c(C)c(C)c3c2)CC1 as the molecule, how does the Potency read?
Its Potency is 56.2 µM (active).

With Cc1cccc(C)c1NC(=O)CNC(=O)C1CCCC1 as the molecule, how does the Potency read?
The Potency was “inactive”.

For CCOc1ccccc1NC(=O)Cn1nnc(C(=O)Nc2ccc(C)c(C)c2)c1N, which Potency is on record?
Its Potency is “inactive”.

Which Potency does the source give for COc1cccc(CNC(=O)c2cc(=O)[nH]c3ccc(S(=O)(=O)N4CCCCC4)cc23)c1 here?
The Potency was “inactive”.

For Cc1ccc2c(c1)C1CN(C)CCC1N2C(=S)Nc1ccc(OC(F)F)cc1 (stereo not drawn), which Potency is on record?
The Potency was “inactive”.

O=C(Nc1ccc2nc(SCCOc3ccccc3)sc2c1)c1ccco1 was tested. Which Potency did it give?
Its Potency is “inactive”.

NS(=O)(=O)c1ccc2nc(NC(=O)COc3ccccc3)sc2c1 was tested. Which Potency did it give?
Its Potency is “inactive”.
